Results: PubChem BioAssay

Experiment: growth of efflux-deficient E. coli DRC39 – strain DRC39, OD650, 24 h, E. coli filamentation inducers, primary screen (AID 1178);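 also: growth measured as culture turbidity by optical density at 650 nm; test concentration not given here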
Conditions: E. coli DRC39 acrAB, higher = more signal, called active from +8 up or from −8 down

z-score, inactive:
COC(=O)[C@H](Cc1ccc(O)cc1)N[C@@H](/C=C/C1CC1)[C@H](O)Cc1ccccc1 -0.396
COc1ccc(CCNC(=O)[C@@H]2c3ccccc3C(=O)N(Cc3ccccc3OC)[C@H]2c2ccc(CO)cc2)cc1 0.483
COc1ccc(C(=O)Nc2cccc(CN3C(=O)[C@]4(O[C@H](CC(=O)N5Cc6ccccc6C[C@H]5CO)[C@@H]([Si](C)(C)c5ccc(OC)cc5)[C@@H]4C)c4ccccc43)c2)cc1 0.0049
C=CCN1Cc2ccccc2[C@H]2OC(c3ccc(OCCCO)cc3)=N[C@@]2(CCS(=O)(=O)c2ccccc2)C1=O -0.135
C=CCOC(=O)[C@H]1[C@@H]2C(=O)O[C@@H](c3ccccc3)[C@@H](c3ccccc3)N2[C@@H](c2ccc(OCCOC(=O)[C@H]3C[C@H]4C(=O)N[C@@H](CC(C)C)C(=O)N4[C@H]3c3ccc(O)cc3)cc2)[C@]12C(=O)Nc1ccccc12 0.376
CC1CC/C=C\[C@H]2OC34C=CCN(Cn5nnc6ccccc65)C(=O)[C@H]3N(CCCCCCO)C(=O)[C@@H]4C2C(=O)O1 (stereo not given in full) 0.816
[N-]=[N+]=Nc1ccccc1C[C@@]1(C(=O)NCc2ccccc2)N=C(c2ccc(OCCCO)cc2)O[C@@H]1c1ccccc1N=[N+]=[N-] 0.969
Cc1ccc(S[C@]2(C(=O)NCCCN(C)C)CC(=O)N(C3Cc4ccccc4C3)[C@@H]2c2ccc(CO)cc2I)cc1 -0.605
CC(C)N1C(=O)c2ccccc2[C@](C)(C(=O)NCC(F)(F)F)[C@@H]1c1ccc(CO)cc1 0.558
CN(C)CCCC[C@@H]1NC(=O)[C@H]2C[C@@H](C(=O)O)[C@@H](c3ccc(O)cc3)N2C1=O 0.679
O=C1[C@@H]2[C@@H](CC(COc3ccccc3)=C([C@H](O)CCc3ccccc3)[C@@H]2CO)C(=O)N1Cc1ccccc1 0.372
C=C(CCCC)/C(=C/C[C@H](OC(=O)c1ccncc1)c1ccccc1OCCO)c1cc(C(=O)OC)ccc1OC 0.128
CC(C)NC(=O)[C@@]1(C)c2ccccc2C(=O)N(Cc2ccccc2)[C@H]1c1ccc(CO)cc1 0.4
COc1ccc(C#Cc2ccc3c(c2)[C@]2(C(=O)N3)[C@H](C(=O)O)[C@H]3C(=O)O[C@H](c4ccccc4)[C@H](c4ccccc4)N3[C@@H]2c2ccccc2OCCO)cc1 0.761
CCCCCCc1nc(Cc2cc(OC)c(OC)c(OC)c2)cc2c1[Si](C(C)C)(C(C)C)O[C@H]2c1ccccc1 -0.373
O=C1C[C@@](C(=O)NCc2ccccc2)(c2ccc([N+](=O)[O-])cc2)[C@@H](c2ccc(CO)cc2)N1C1CCCCC1 0.639
O=C(NCc1ccccc1)[C@@H]1c2ccccc2C(=O)N(Cc2cc(C(F)(F)F)cc(C(F)(F)F)c2)[C@H]1c1ccc(CO)cc1 0.324
COc1ccc([Si](C)(C)[C@@H]2[C@@H](CC(=O)N(CCO)Cc3ccccc3)O[C@]3(C(=O)N(Cc4ccc(I)cc4)c4ccccc43)[C@H]2C)cc1 -0.318
COCCn1c(C(=O)N(C)C)cc2c1C[C@H]1CN(C(=O)c3ccccc3)[C@@](Cc3ccc(OC)cc3)(C(=O)OC)[C@@H]21 -0.134
O=C1C2C=CC(C(O)c3cccs3)N(Nc3ccc([N+](=O)[O-])cc3)C2C(=O)N1c1ccccc1 (stereo not given) -0.958
O=C1O[C@@H](c2ccccc2)[C@@H](c2ccccc2)N2[C@@H](c3ccc(OCCO)cc3)[C@]3(C(=O)Nc4ccc(C#CC5(O)CCCCCC5)cc43)[C@@H](C(=O)Nc3nc4ccccc4s3)[C@H]12 -0.27
CC(C)[Si](C#CCCc1ccccc1)(O[C@H](c1ccccc1)c1cn(Cc2ccccc2)nn1)C(C)C -0.0409
COCCOC(=O)N1C(=O)[C@@]2(c3cc(C#CC4(O)CCCCCC4)ccc31)[C@H](c1ccc(O)cc1)N1[C@H](c3ccccc3)[C@H](c3ccccc3)OC(=O)[C@H]1[C@@H]2C(=O)N1CCCCCCC1 -0.298
CN1C(=O)C2C(C3CC3)C=C3CN(Cc4cccc(Cl)c4)[C@@H]([C@@H](O)Cc4ccccc4)C3C2C1=O (stereo not given in full) 0.942
C=CCC(OC(C)=O)[C@@H]1[C@@H](N(Cc2ccc(-c3ccccc3)cc2)C(=O)c2cccc3ccccc23)c2cc(OCCCO)ccc2N1C(=O)Cc1ccc(OC)cc1 (stereo not given in full) -0.0251
O=C1NC(=O)C2C1C=CC(C(O)c1ccc([N+](=O)[O-])cc1)N2Nc1ccccn1 (stereo not given) -0.16
CCCCC(O)C1C=CC2C(=O)N(c3ccccc3)C(=O)C2N1Nc1ccccc1 (stereo not given) -0.407
COCCOC(=O)N1C(=O)[C@@]2(c3cc(C#Cc4ccc(OC)cc4)ccc31)[C@H](c1ccc(OCCO)cc1)N1[C@H](c3ccccc3)[C@H](c3ccccc3)OC(=O)[C@H]1[C@@H]2C(=O)NC[C@H](O)c1ccccc1 -0.6
O=C1O[C@H](c2ccccc2)[C@H](c2ccccc2)N2[C@H]1[C@@H](C(=O)N1CCN(c3ncccn3)CC1)[C@]1(C(=O)Nc3ccc(C#CCCO)cc31)[C@H]2c1ccc(O)cc1 -0.386
O=C1C[C@@](C(=O)O)(c2ccc([N+](=O)[O-])cc2)[C@@H](c2ccc(CO)cc2)N1C1CCCCC1 0.576
CN(C)CCCNC(=O)[C@@]1(C)c2ccccc2C(=O)N(Cc2ccc(OC(F)(F)F)cc2)[C@H]1c1ccc(CO)cc1 0.967
COCCOC(=O)N1C(=O)[C@@]2(c3cc(C#CCCO)ccc31)[C@H](c1ccc(OCCO)cc1)N1[C@H](c3ccccc3)[C@H](c3ccccc3)OC(=O)[C@H]1[C@@H]2C(=O)N1CCCCCCC1 -0.442
C#CCN1[C@@H](Cc2ccccc2)C(=O)O[C@H](Cc2ccccc2)[C@@H]1/C=C/C1CC1 1.37
CC(C)C[C@@H]1NC(=O)[C@@H]2C[C@H](C(=O)NCCCCCCNC(=O)CS)[C@H](c3cccc(OCCO)c3)N2C1=O -0.379
CCCCCC1=C2CNC(CC(C)C)(C(=O)OC)C=C2C(C)C1=O (stereo not given) 0.0841
